Our source for the outcome and AC50 values is PubChem BioAssay (EPA / NIEHS).

The term AC50 denotes the midpoint of the concentration-response curve, whichever way the signal moves.

Active and inactive are the calls of the source. Rule for the calls: active = hit-call score of the fitted dose curve at least 0.9, where 1 is the maximum; inactive = score below 0.9.

This test can be described thus: ATG_NRF2_ARE_CIS: Attagene CIS-FACTORIAL HepG2 Assay for human Nuclear Factor Erythroid 2 Related Factor 2 (NFR2) response to Antioxidant Response Elements (ARE) (AID 2282992). Particulars: HepG2 Attagene ARE/NRF2 reporter, transcription factor activity; actives raise or lower the signal. As to the method:
ATG_CIS is a cell-based, multiplexed-readout assay that uses HepG2, a human liver cell line, with measurements taken at 24 hours after chemical dosing in a 24-well plate.ATG_NRF2_ARE_CIS is one of 52 assay component(s) measured or calculated from the ATG_CIS assay. It is designed to make measurements of mRNA induction, a form of inducible reporter, as detected with fluorescence intensity signals by Reverse transcription polymerase chain reaction (RT-PCR) and Capillary electrophoresis technology.Data from the assay component ATG_NRF2_ARE_CIS was analyzed into 1 assay endpoint. This assay endpoint, ATG_NRF2_ARE_CIS, was analyzed with bidirectional fitting relative to DMSO as the negative control and baseline of activity. Using a type of inducible reporter, measures of mRNA for gain or loss-of-signal activity can be used to understand the reporter gene at the transcription factor-level as they relate to the gene NFE2L2. Furthermore, this assay endpoint can be referred to as a primary readout, because this assay has produced multiple assay endpoints where this one serves a reporter gene function. To generalize the intended target to other relatable targets, this assay endpoint is annotated to the dna binding intended target family, where the subfamily is basic leucine zipper.
Human liver HepG2 cells are transiently transfected with multiple reporter transcription units (MRTUs) in 6-well plates using FuGene 6 reagent (Roche; 3 ml FuGene/1 mg DNA). The MRTU constructs are regulated by a cis-regulating element (promoter). […] A major difference between the CIS and TRANS system is that in CIS activities of endogenous TFs are measured, whereas the TRANS assay evaluates changes in activities of exogenous, chimeric NR-Gal4 proteins. […] At the end of 24 hour incubation, total RNA was isolated using TriZol reagent (Invitrogen). The isolated RNA is then reverse-transcribed using oligo(dT) primer and Mo-MLV reverse transcriptase (Invitrogen) with DNAse I (Ambion) treatment for 30 min. The one-tenth of the produced cDNA was amplified by PCR using Taq DNA polymerase (Invitrogen) and two reporter sequence-specific primers. The PCR products were fluorescently labeled by primer extension with 6-arboxyfluorescein (6-FAM) 5'-labeled reporter sequence-specific primer (2 min at 95 C, 20 s at 68 C and 10 min at 72 C) and these products were digested with 5U of HpaI (New England Biolabs) for 2h at 37 C. The fragments were purified using Qiaquick PCR columns (Qiagen), analyzed on an ABI 3130xL genetic analyzer (Applied Biosystems) with peak positions identified by using a set of X-rhodamine (ROX)-labeled MapMarker1000 molecular weight standards (BioVentures). The raw capillary electrophoresis data was processed using Attagraph software (Attagene).
Consider `C1=CCCC1`, for which the molecule was classed as inactive.

Turning to `S=C(NC1CCCCC1)NC1CCCCC1`, the result was inactive.

Take `Cc1ccc(C(C)c2ccc(C)c(C)c2)cc1C`: the AC50 is 37.5 µM (active).

As for `CCCCCCCCCCCCCCCC[N+](C)(C)CC`, the result was inactive.

As for `CC(C)c1ccc2cc(C(C)C)ccc2c1`, the AC50 was 100 µM (active).

Regarding `Nc1nc2ccccc2[nH]1`, the molecule was called inactive.

In the case of `CCC(C)C=O` (stereo not given), the result was inactive.

Turning to `CCCOC(=O)CCCCC(=O)OCCC`, the molecule was called inactive.

As to `CC/C=C\CCOC(=O)CCCCC`, the result was inactive.

On to `O=C(O)c1cc2ccccc2nc1C(=O)O`, for which the call was inactive.

Turning to `CCc1nccnc1C`, the molecule was called inactive.

As to `CCCCCCCCCCOC(C)=O`, the molecule was called inactive.

Turning to `C=C(C)[C@@H]1CCC2=CCC[C@@H](C)[C@]2(C)C1`, the AC50 is 87.3 µM (active).

For the molecule `COC(=O)c1ccc2cc(C(=O)OC)ccc2c1`, the molecule was classed as inactive.

Consider `CCCCCCCCC(=O)OCC`, for which the AC50 was 47.4 µM (active).

Regarding `C=C(C)CCO`, the molecule was called inactive.

As for `NC(=O)NNC(N)=O`, the molecule was called inactive.

As to `C=C(C)C(=O)OCC(C)C`, the molecule was classed as inactive.

In the case of `CC(=O)OCC(C)OC(C)=O` (stereo not given), the molecule was called inactive.

As to `C[C@]12C=CC(=O)C=C1CC[C@@H]1[C@@H]2[C@@H](O)C[C@@]2(C)[C@H]1CC[C@]2(O)C(=O)CO`, the outcome was inactive.

With `CCOC(=O)c1ccccc1C(=C1C=C(Br)C(=O)C(Br)=C1)c1cc(Br)c(O)c(Br)c1`, the outcome was inactive.

As to `CCCCCCCCc1ccc(Nc2ccc(CCCCCCCC)cc2)cc1`, the result was inactive.

With `CCCc1ccc(OC)cc1`, the outcome was inactive.

Consider `CCOC(=O)CC(C(C)=O)C(C)=O`, for which the molecule was called inactive.

For `Cc1ccc(C2OC[C@@H]3OC(c4ccc(C)cc4)O[C@H]([C@H](O)CO)[C@@H]3O2)cc1` (stereo not given in full), the AC50 is 100 µM (active).

On to `CC(C)(C)c1n[nH]c(=O)n(N)c1=O`, for which the call was inactive.

Turning to `c1c[nH]cn1`, the call was inactive.

Take `Nc1ccc(N)c(Cl)c1`: the AC50 is 4.45 µM (active).

With `CCOC(=O)Cc1cccc2ccccc12`, the molecule was called inactive.

In the case of `CCCCCCCCCCOS(=O)(=O)O`, the half-maximal activity concentration (AC50) was 99.5 µM (active).

Turning to `c1ccc(CCCc2ccncc2)cc1`, the AC50 is 45.4 µM (active).

In the case of `CCCCCCCCCCCSCC(=O)O`, the result was inactive.

In the case of `CCCCCCOc1cc(C)c(O)c(C)c1C`, the AC50 is 7.78 µM (active).

In the case of `COc1ccc(-c2coc3cc(O)ccc3c2=O)cc1`, the call was inactive.

On to `CC(C)COC(=O)C=Cc1ccccc1`, for which the AC50 is 18.4 µM (active).

Regarding `OC1OCCOC1O` (stereo not given), the result was inactive.

For the molecule `C[Si](C)(C)O[Si](O)(O)O`, the outcome was inactive.

In the case of `CCN(CC)c1ccc(C(=O)c2ccccc2C(=O)O)c(O)c1`, the call was inactive.

With `O=C1CCCCCN1SSN1CCCCCC1=O`, the AC50 was 42.9 µM (active).

As for `CCOC(=O)c1ccc(N(C)C)cc1`, the call was inactive.
